Source: PubChem (National Center for Advancing Translational Sciences (NCATS))
Rows were chosen to be rich in hits. Some 3.6% of all compounds tested hit in one or more screens of this group.
CRE-bla Fsk – modulators of forskolin-stimulated CRE signaling in CHO cells; 71,000 tested, 2.5% active; Potency, µM (top dose mostly 38.2 µM), actives largely listed as activators; CHO CRE-bla reporter (cAMP response element driving beta-lactamase), forskolin EC10, beta-lactamase ratio; active means well fitted activation curve with a large enough effect in the signal ratio, with a control signal flat, not every such curve was filed as active; inconclusive means small, poorly fitted or top-dose-only effect, or effect the other way, or a change in a side signal; the % refers to the signal ratio
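Forskolin analogue NKH 477 at EC10 stimulated CRE-driven beta-lactamase in CHO cells alongside compound dilution series. Beta-lactamase was measured with CCF4, excitation 405 nm, emission ratio 460/530 nm.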
TSHR agonist – agonists of human thyroid stimulating hormone receptor. P16473. HEK293-CNG-TSHR cells (CNG channel as cAMP sensor), membrane potential dye, cAMP. Potency, µM (doses to about 57.1 µM), hits mostly activators. AID 926. 73,000 tested, 0.48% active; active means well fitted activation curve with a large enough effect in the main read-out, with a control signal flat, not every such curve was filed as active; inconclusive means small, poorly fitted or top-dose-only effect, or a change in a side signal; inactive means no such curve, though single readings can be large or run the other way; reference of the percent scale not stated here;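 further: the control signal comes from parental cells without the receptor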
Target sequence (P16473 whole entry, looked up): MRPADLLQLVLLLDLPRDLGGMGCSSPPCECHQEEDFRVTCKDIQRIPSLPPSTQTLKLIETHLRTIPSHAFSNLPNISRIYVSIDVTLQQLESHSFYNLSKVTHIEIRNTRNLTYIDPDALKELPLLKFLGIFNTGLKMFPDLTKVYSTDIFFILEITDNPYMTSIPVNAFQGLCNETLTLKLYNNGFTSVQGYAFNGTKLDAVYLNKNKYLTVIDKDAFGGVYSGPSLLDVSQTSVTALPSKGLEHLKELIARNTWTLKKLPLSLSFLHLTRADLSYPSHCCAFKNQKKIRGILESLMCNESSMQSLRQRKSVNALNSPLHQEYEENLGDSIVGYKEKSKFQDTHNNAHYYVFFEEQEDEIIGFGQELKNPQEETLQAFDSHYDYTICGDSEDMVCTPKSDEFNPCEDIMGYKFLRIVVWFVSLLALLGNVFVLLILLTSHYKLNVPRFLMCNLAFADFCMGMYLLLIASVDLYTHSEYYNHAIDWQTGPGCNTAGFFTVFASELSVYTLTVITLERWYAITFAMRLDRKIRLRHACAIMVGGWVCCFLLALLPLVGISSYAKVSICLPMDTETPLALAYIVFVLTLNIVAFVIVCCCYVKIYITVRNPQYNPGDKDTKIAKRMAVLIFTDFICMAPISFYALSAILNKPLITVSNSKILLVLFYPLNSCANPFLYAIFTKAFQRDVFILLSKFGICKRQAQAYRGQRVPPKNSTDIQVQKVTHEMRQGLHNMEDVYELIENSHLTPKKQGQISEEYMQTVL
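HEK 293 cells stably expressing TSHR and a modified CNG channel, with CNG-only parental cells as counterscreen, were preloaded 60 min at room temperature with membrane potential dye containing 100 uM RO 20-1724. Compound exposure was 30 min, and depolarization was read as fluorescence at 590 nm.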
IkB signaling – suppresses IkB signaling in ABC-DLBCL reporter cells | 110,000 tested, 0.04% active | AID 445 | ABC-DLBCL IkBa-CBG/CBR dual luciferase ratio, 4 h; response scale: scaled: untreated 0%, proteasome inhibitor 100% | Potency, µM (top dose mostly 57.1 µM); active means well fitted curve in the direction sought with a large enough effect in the signal ratio, not every such curve was filed as active; inconclusive means small, poorly fitted or top-dose-only effect, or a change in a side signal; the % refers to the signal ratio;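 further: the direction sought is a rising ratio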
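In this assay, an IκBα–CBG68 fusion accumulates when IKK-driven degradation is blocked; native CBR normalizes for cell number. OCI-Ly3 cells were treated 4 h with compound and doxycycline, then green and red light read after Chroma-Glo addition.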
ERK AVP block – inhibitors of vasopressin-stimulated ERK signaling pathway | HEK293-V1b, vasopressin-stimulated pERK AlphaScreen | Potency, µM (doses to about 57.5 µM), actives largely listed as inhibitors | 72,000 tested, 0.99% active; further: nearly all actives have a fitted effect of over 55% in size
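HEK293 cells stably expressing V1b receptor, preincubated 30 min at 37 °C with compound, then stimulated 5 min with 25 nM vasopressin. Phospho-ERK by AlphaScreen SureFire after 5 h RT; normalized to DMSO and vasopressin; AC50 by Hill fit.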
HEK293 cAMP ctrl – parental HEK293 cAMP activation (counter-screen). AID 938. 73,000 tested, 2.5% active. parental HEK293 CNG cAMP sensor, membrane potential fluorescence. Potency, µM (titrated, usually from 57.1 µM), most hits filed as activators; further: nearly all actives have a fitted effect of over 55% in size
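Parental HEK 293 cells stably expressing a modified CNG channel (no TSHR) report cAMP rise as membrane depolarization. Membrane potential dye with 100 uM RO 20-1724 was loaded for 60 min at room temperature, then compound added for 30 min; fluorescence read at 590 nm.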
CHO tox 24h – cytotoxicity in CRE-bla CHO cells at 24 h; shares compounds with CRE-bla Fsk; CRE-bla CHO viability, ATP luminescence, 24 h; activity, negative = viability loss, % at 46.1 µM; 120 tested, under 10 active; AID 905
CHO via 40h – reduces CRE-bla CHO cell viability after 40 hours. shares compounds with CRE-bla Fsk. CRE-bla CHO viability, ATP luminescence, 40 h. Potency, µM, most hits filed as inhibitors. 120 tested, under 10 active
CREB luc CRC – confirmation of CRE signaling potentiators in HEK293 CREB reporter cells | shares compounds with CRE-bla Fsk | HEK293 CRE-luc2P, NKH477 EC10 potentiation, luminescence, 4 h | Potency, µM (doses to about 38.3 µM), most hits filed as activators | 120 tested, 80% active | AID 907
parental cAMP – TSHR-independent cAMP elevation, counter-screen; shares compounds with TSHR agonist; parental HEK293 CNG biosensor, cAMP membrane potential fluorescence; activity change, negative = inhibition, % at 32.9 µM; 150 tested, under 10 active; AID 953
Of the large screens only hits and unclear results are named; the others gave an inactive call (follow-up assays come after a bar, where shown). Unless noted, the call rests on the fitted dose curve; in most records, active means well fitted curve in the direction sought with a large enough effect; inconclusive means small, poorly fitted or top-dose-only effect, or another doubt; inactive means no such curve, though single readings can be large; an effect the other way counts as inactive or inconclusive.

C=C(C)CSc1nncn1/N=C/c1ccc(OC)cc1	ERK AVP block inconclusive
CCCOc1ccc(C(=O)Nc2ccc3nn(-c4ccc(OC)c(Cl)c4)nc3c2)cc1	none (no result: CRE-bla Fsk, TSHR agonist, ERK AVP block, HEK293 cAMP ctrl)
CCOC(=O)CC1=C(C(=O)OCC)C(c2ccc(OC)cc2OC)C(C#N)=C(N)O1 (stereo unspecified)	none (no result: CRE-bla Fsk, IkB signaling, ERK AVP block)
COc1cccc(C2CC(c3ccccc3OC)n3nc(N)nc3N2)c1 (stereo unspecified)	none | parental cAMP inactive
CCOC(=O)C1CCCN(C(=O)Cn2sc3nc(C)cc(C)c3c2=O)C1 (stereo unspecified)	CRE-bla Fsk inconclusive, ERK AVP block inconclusive
c1ccc(CSc2nnc(-c3ccco3)n2Cc2ccco2)cc1	none (no result: TSHR agonist)
O=C(CN(Cc1ccccc1Cl)C(=O)Cn1nnc(-c2cccs2)n1)NCC1CCCO1 (stereo unspecified)	TSHR agonist 6.3µM | parental cAMP inactive
CCCNC(=O)C1CCC(Cn2c(=O)c3sccc3n(Cc3cccc(OC)c3)c2=O)CC1 (stereo unspecified)	none (no result: CRE-bla Fsk, TSHR agonist, ERK AVP block, HEK293 cAMP ctrl)
CCCS(=O)(=O)N1CCN(C(=O)c2ccc(-c3ccccc3)cc2)CC1	none (no result: TSHR agonist) | parental cAMP inactive
CCOC(=O)CCc1c(C)nc2c(c(C)nn2C(C)(C)C)c1C	TSHR agonist 25µM | parental cAMP inactive
N=c1c(C(=O)NCc2ccc(F)cc2)cc2c(=O)n3ccccc3nc2n1Cc1ccco1	CRE-bla Fsk inconclusive | parental cAMP inactive
COc1ccc(C(=O)N(Cc2ccco2)Cc2cccs2)c(O)c1	TSHR agonist 2.5µM | parental cAMP inactive
O=C1Cn2c(nc3ccccc32)N1c1ccccc1F	CRE-bla Fsk inconclusive
Cc1cccc(Cn2c(=O)n(Cc3ccco3)c(=O)c3ccccc32)c1	CRE-bla Fsk inconclusive, TSHR agonist inconclusive, IkB signaling inconclusive, HEK293 cAMP ctrl inconclusive
O=C(C1COc2ccccc2O1)N1CCCC1 (stereo unspecified)	none | parental cAMP inactive
CC1(C)CC2CC(C)(CN2S(=O)(=O)c2ccc(N)cc2)C1 (stereo unspecified)	TSHR agonist 25µM | parental cAMP inactive
Cc1ccc2[nH]c3nc(SCCN4CCOCC4)nnc3c2c1	none
COc1cc(OC)cc(-c2nnc(SCC(=O)N(C(C)C)C(C)C)o2)c1	TSHR agonist 25µM | parental cAMP inactive
CSc1nc(NC(C)(C)C)nc(Oc2ccc(=O)[nH]n2)n1	TSHR agonist 25µM | parental cAMP inactive
CCOc1ccccc1NC(=O)c1cccc(NC(=O)c2ccco2)c1	none (no result: TSHR agonist)
CC(=O)N1CCCc2cc(S(=O)(=O)N(CC(C)C)CC(C)C)ccc21	TSHR agonist 13µM | parental cAMP inactive
CCC(C)(C)NC(=O)C(c1cccn1C)N(C(=O)Cn1nnc2ccccc21)c1ccccc1OC (stereo unspecified)	TSHR agonist inconclusive, HEK293 cAMP ctrl inconclusive
CN1CCN(c2ncc3ncc(=O)n(Cc4ccc(F)cc4)c3n2)CC1	none (no result: TSHR agonist)
Cc1occc1-c1nnc(SCC(=O)NCc2ccc3c(c2)OCO3)n1CC(C)C	TSHR agonist 16µM | parental cAMP inactive
O=C(CN(Cc1ccc(F)cc1)S(=O)(=O)c1ccccc1)N1CCCCC1	TSHR agonist 25µM | parental cAMP inactive
N#C/C(=C\C1CC=CCC1)c1nc2ccccc2[nH]1 (stereo unspecified)	TSHR agonist inconclusive, HEK293 cAMP ctrl inconclusive
COc1ccc(OC)c(Nc2cc(C(=O)NCc3ccccc3)c3ccccc3n2)c1	none (no result: CRE-bla Fsk, TSHR agonist, ERK AVP block, HEK293 cAMP ctrl)
O=C(Nc1ccccc1N1CCOCC1)c1ccc2ccccc2n1	TSHR agonist inconclusive, HEK293 cAMP ctrl inconclusive
C=CCn1c(SCc2cc(=O)n3ccsc3n2)nc2sc(C)c(C)c2c1=O	CRE-bla Fsk inconclusive (no result: TSHR agonist)
O=C(c1ccc(Br)o1)N(Cc1ccccc1)c1ccccn1	TSHR agonist inconclusive, ERK AVP block inconclusive, HEK293 cAMP ctrl inconclusive | parental cAMP inactive
C=CCn1c(NCc2ccc3c(c2)OCO3)nc2ccccc21	none | parental cAMP inactive
COc1ccc(-c2nc3cnc(N(C)C)nc3n(C3CC3)c2=O)cc1	CRE-bla Fsk inconclusive
COc1ccc(-c2nn3c(-c4ccccc4C)nnc3c3ccccc23)cc1	none (no result: CRE-bla Fsk, TSHR agonist, ERK AVP block, HEK293 cAMP ctrl)
Cc1ccc(S(=O)(=O)N2CCCCC2C(=O)N2CCN(Cc3ccccc3)CC2)cc1 (stereo unspecified)	CRE-bla Fsk inconclusive
Cc1oc(-c2cccc(Cl)c2)nc1CN1CCCC(C(=O)NC(C)c2ccc3c(c2)OCCO3)C1 (stereo unspecified)	CRE-bla Fsk inconclusive, IkB signaling inconclusive, ERK AVP block inconclusive | parental cAMP inactive
CCc1nn(Cc2ccc(Cl)cc2)c(=O)c2cc3cc(C)ccc3n12	none (no result: CRE-bla Fsk, TSHR agonist, ERK AVP block, HEK293 cAMP ctrl)
CC1=CC(=O)CC(C)(C)[C@@]1(O)/C=C\C(C)=C\C(=O)O	none (no result: ERK AVP block)
COCCn1c(-c2cc(OC)c(OC)c(OC)c2)nc2nc3ccccc3nc21	CRE-bla Fsk inconclusive
O=C1C2C3CCCC3=C3CCCC3C2C(=O)N1c1ccc(Cl)cc1 (stereo unspecified)	TSHR agonist 3.2µM | parental cAMP inactive
CS(=O)(=O)N1CCN(C(=O)c2cc(-c3cccs3)nc3ccccc23)CC1	TSHR agonist 20µM | parental cAMP inactive
C=CCn1c(NCc2ccccc2)nc2ccccc21	none
Nc1nc(-c2ccccc2)c(-c2ccccc2)c(-c2nc(N)nc(-c3ccccc3)c2-c2ccccc2)n1	none
CC(=O)N1CCCc2cc(S(=O)(=O)N3CCC(C(=O)NCc4ccccc4Cl)CC3)ccc21	none (no result: CRE-bla Fsk, TSHR agonist, ERK AVP block, HEK293 cAMP ctrl)
Cc1ccc(N(CC(=O)NCc2ccco2)S(=O)(=O)c2ccccc2)cc1	TSHR agonist inconclusive, HEK293 cAMP ctrl inconclusive | parental cAMP inactive
Cc1cc(N2CCN(S(=O)(=O)c3ccc4c(c3)OCCO4)CC2)n2ncnc2n1	CRE-bla Fsk 5µM, TSHR agonist inconclusive, HEK293 cAMP ctrl inconclusive | CHO tox 24h inactive | CHO via 40h inactive | CREB luc CRC 13µM
CCOC(=O)C1CCN(S(=O)(=O)c2cccc(-c3cn4ccccc4n3)c2)CC1	CRE-bla Fsk inconclusive, IkB signaling inconclusive, ERK AVP block inconclusive (no result: TSHR agonist)
O=C(CN(c1ccc2c(c1)OCCO2)S(=O)(=O)c1ccccc1)NCc1ccco1	TSHR agonist 25µM | parental cAMP inactive
